In PubChem BioAssay (EPA / NIEHS):
Records with an inconclusive call do not appear. Active and inactive are the calls of the source. How the source made its calls: active means hit-call score of the fitted dose curve at least 0.9, where 1 is the maximum; inconclusive means response in the unintended direction; inactive means score below 0.9.

Key:
[1] = ACEA_AR_agonist_AUC_viability: ACEA Biosciences xCELLigence Real-Time Cell Analysis on Androgen Receptor Agonism for Viability (AID 2283775);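 on AC50: viability read 80 hours after compound addition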
How it was run: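 22Rv1 cells; impedance growth kinetics; 8-pt 1:4 dilutions from 100 uM top final, ≤0.5% DMSO; n = 2; 80 h read; AUC viability, loss-of-signal vs DMSO.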

[2] = ACEA_ER_AUC_viability: ACEA Biosciences xCELLigence Real-Time Cell Analysis on Estrogen Receptor Agonism for Viability (AID 2283782);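 further: hit means loss of impedance signal meaning reduced cell growth or viability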
How it was run: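 Continuous-exposure impedance cell analysis uses T-47D cells in charcoal-stripped serum, eight 1:4 dilutions topping at 100 uM final, biological duplicate. Area under the growth curve at 80 h is fitted against DMSO baseline.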

[3] = STM_H9_NormalizedViability: Cytotoxicity Assessment at 120 hours in the Stemina devTOX quickPredict H9 human embryonic stem cell (hESC)-based Assay (AID 2283784)
How it was run: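 Viability of the cell layer was taken from live-cell protease cleavage of a fluorogenic substrate after compound exposure of undifferentiated H9 stem cells, with replenishment each 24h. Fluorescence was normalized to vehicle (0.1% DMSO).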

[4] = ACEA_AR_antagonist_AUC_viability: ACEA Biosciences xCELLigence Real-Time Cell Analysis on Androgen Receptor Antagonism for Viability (AID 2283776);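 further: 22Rv1 human prostate cancer cells growing on impedance electrode plates; area under impedance growth curve at 80 h after dosing as viability; hits lower the growth signal relative to DMSO meaning cytotoxicity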
How it was run: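 Impedance read-out (RT-CES): area under growth curve at 80 h post-dose, loss of signal scored vs DMSO baseline. 22Rv1 cells; 8-pt 1:4 series, top 100 uM final, ≤0.5% DMSO; biological duplicate.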

AR (gene 367) = AR (gene 367) (UniProt P10275); experiment: ACEA_AR_agonist_80hr: ACEA Biosciences xCELLigence Real-Time Cell Analysis on Androgen Receptor Agonism for Proliferation (AID 2283783);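 further: hits increase impedance growth signal above DMSO baseline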
How it was run: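 Real-time cell-growth kinetics were recorded by electrode impedance in 22Rv1 cells exposed to test chemicals up to 100 uM final; the 80 h timepoint served as the readout, fitted upward relative to DMSO controls, in biological duplicate.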

[5] = system: frog Estrogen Receptor (ESR1), gene 398734; experiment: ATG_frER1_XSP1: Attagene TRANS-FACTORIAL Multi-Species (XSP1) HepG2 Assay for frog Estrogen Receptor (ESR1) (AID 2283777)
How it was run: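 After transient transfection and 24 h compound treatment, total RNA from HepG2 cells was reverse-transcribed, amplified, FAM-labeled and resolved by capillary electrophoresis. Signal increases were fitted against DMSO controls.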

[6] = system: zebrafish Estrogen Receptor (ESR2A), gene 317734; experiment: ATG_zfER2a_XSP1: Attagene TRANS-FACTORIAL Multi-Species (XSP1) HepG2 Assay for zebrafish Estrogen Receptor (ESR2A) (AID 2283778)
How it was run: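 Gain-of-signal reporter transcription readout from GAL4-UAS units in transiently transfected HepG2 cells, 24 h exposure, 3 nM 6-alpha-fluorotestosterone co-present. Detection by RT-PCR with capillary electrophoresis fluorescence.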

[7] = biological target: chicken Estrogen Receptor (ESR1), ESR1 (gene 396099) (UniProt P06212); experiment: ATG_chERa_XSP1: Attagene TRANS-FACTORIAL Multi-Species (XSP1) HepG2 Assay for chicken Estrogen Receptor (ESR1) (AID 2283779)
How it was run: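 Gain-of-signal reporter transcription, relative to DMSO, was scored in transiently transfected HepG2 cells after a 24 h dose. Fluorescence intensity of amplified, digested reporter cDNA fragments served as the endpoint.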

[8] = system: turtle Estrogen Receptor (ESR1), gene 101933533; experiment: ATG_trERa_XSP1: Attagene TRANS-FACTORIAL Multi-Species (XSP1) HepG2 Assay for turtle Estrogen Receptor (ESR1) (AID 2283781)
How it was run: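 Cell-based chimeric NR-Gal4 transactivation; HepG2; 24 h dosing; mRNA reporter detected by RT-PCR and capillary electrophoresis fluorescence.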

[9] = biological target: human Androgen Receptor (AR), AR (gene 367) (UniProt P10275); experiment: ATG_hAR_XSP1: Attagene TRANS-FACTORIAL Multi-Species (XSP1) HepG2 Assay for human Androgen Receptor (AR) (AID 2283785)
Method: ATG_XSP1_multi-species_TRANS is a cell-based, multiplexed assay created by modifying the existing Attagene TRANS-FACTORIAL system to include a panel of nuclear receptors from some or all the following species: human (Homo sapiens), mouse (Mus musculus), frog (Xenopus laevis), zebrafish (Danio rerio), chicken (Gallus gallus), and turtle (Chrysemys picta). The ECOTOX-FACTORIAL format uses HepG2, a human liver cell line, with measurements taken at 24 hours after chemical dosing in a 24-well plate. Xsp1 included 3 nM 6-alpha-fluorotestosterone to partially stimulate the androgen receptor.ATG_hAR_XSP1 is one of 29 assay components measured or calculated from the ATG_XSP1_multi-species_TRANS assay. It is designed to make measurements of mRNA induction, a form of inducible reporter, as detected with fluorescence intensity signals by Reverse transcription polymerase chain reaction (RT-PCR) and Capillary electrophoresis technology.The assay endpoint ATG_hAR_XSP1 was analyzed in the positive analysis fitting direction relative to DMSO as the negative control and baseline of activity. […] Furthermore, this assay endpoint can be referred to as a primary readout, because this assay has produced multiple assay endpoints where this one serves a reporter gene function. […]

[10] = system: turtle Androgen Receptor (AR), gene 101947425; experiment: ATG_trAR_XSP1: Attagene TRANS-FACTORIAL Multi-Species (XSP1) HepG2 Assay for turtle Androgen Receptor (AR) (AID 2283786)
How it was run: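 Partial androgen stimulation is provided by 3 nM 6-alpha-fluorotestosterone in a multi-species trans-factorial panel expressing a turtle AR–GAL4 fusion in HepG2. After 24 h, reporter mRNA is measured by RT-PCR and capillary electrophoresis and fitted upward against DMSO.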

[11] = biological target: Estrogen receptor beta (Homo sapiens) (UniProt Q92731); experiment: ATG_hERb_XSP1: Attagene TRANS-FACTORIAL Multi-Species (XSP1) HepG2 Assay for human Estrogen Receptor (ESR2) (AID 2283788)
How it was run: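 Multiplexed trans-activation in transfected HepG2: ERβ-Gal4 reporter transcripts after 24 h treatment, detected by RT-PCR plus capillary electrophoresis.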

[12] = ATG_M_19_XSP1: Attagene TRANS-FACTORIAL Multi-Species (XSP1) HepG2 Assay for M19 Transcription Factor (Internal Marker) (AID 2283798)
How it was run: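 Readout is reporter mRNA induction quantified via RT-PCR, 6-FAM labeling, HpaI digestion and capillary electrophoresis, fitted in the positive direction versus DMSO baseline. Transfected HepG2 cells exposed 24 h, medium including 3 nM 6-alpha-fluorotestosterone.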

[13] = ATG_M_32_XSP1: Attagene TRANS-FACTORIAL Multi-Species (XSP1) HepG2 Assay for M32 Transcription Factor (Internal Marker) (AID 2283799)
How it was run: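 Reporter transcripts from the M32 internal-control unit measured by RT-PCR, FAM labelling, HpaI digestion and capillary electrophoresis after 24 h compound exposure of transfected HepG2, 3 nM 6-alpha-fluorotestosterone included; DMSO baseline, positive-direction fit.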

Sequence of AR (gene 367) (P10275 whole entry, looked up): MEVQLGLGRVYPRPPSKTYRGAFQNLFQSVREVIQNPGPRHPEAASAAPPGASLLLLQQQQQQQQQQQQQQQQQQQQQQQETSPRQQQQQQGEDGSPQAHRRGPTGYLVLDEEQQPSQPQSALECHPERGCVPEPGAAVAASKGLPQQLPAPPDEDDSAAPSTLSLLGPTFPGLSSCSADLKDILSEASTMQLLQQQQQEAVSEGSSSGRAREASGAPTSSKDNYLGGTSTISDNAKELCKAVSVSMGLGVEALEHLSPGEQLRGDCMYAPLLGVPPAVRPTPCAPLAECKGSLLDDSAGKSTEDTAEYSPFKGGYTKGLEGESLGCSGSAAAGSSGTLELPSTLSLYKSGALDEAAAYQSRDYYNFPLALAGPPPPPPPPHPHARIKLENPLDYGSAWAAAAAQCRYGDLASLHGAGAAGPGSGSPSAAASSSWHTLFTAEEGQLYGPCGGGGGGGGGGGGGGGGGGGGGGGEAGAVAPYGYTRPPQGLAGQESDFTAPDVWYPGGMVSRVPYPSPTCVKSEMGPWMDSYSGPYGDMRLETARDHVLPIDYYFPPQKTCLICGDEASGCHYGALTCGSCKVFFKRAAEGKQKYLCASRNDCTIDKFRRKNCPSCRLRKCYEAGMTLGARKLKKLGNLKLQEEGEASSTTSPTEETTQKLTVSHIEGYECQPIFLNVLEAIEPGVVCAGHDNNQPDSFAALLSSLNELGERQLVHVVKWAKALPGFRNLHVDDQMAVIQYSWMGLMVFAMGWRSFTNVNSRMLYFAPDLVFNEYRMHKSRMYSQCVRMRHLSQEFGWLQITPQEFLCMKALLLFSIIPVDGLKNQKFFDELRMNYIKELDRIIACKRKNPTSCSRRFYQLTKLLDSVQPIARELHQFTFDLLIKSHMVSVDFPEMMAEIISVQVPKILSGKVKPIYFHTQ
Sequence of Estrogen receptor beta (Homo sapiens) (Q92731 whole entry, looked up, the tested form may be a part): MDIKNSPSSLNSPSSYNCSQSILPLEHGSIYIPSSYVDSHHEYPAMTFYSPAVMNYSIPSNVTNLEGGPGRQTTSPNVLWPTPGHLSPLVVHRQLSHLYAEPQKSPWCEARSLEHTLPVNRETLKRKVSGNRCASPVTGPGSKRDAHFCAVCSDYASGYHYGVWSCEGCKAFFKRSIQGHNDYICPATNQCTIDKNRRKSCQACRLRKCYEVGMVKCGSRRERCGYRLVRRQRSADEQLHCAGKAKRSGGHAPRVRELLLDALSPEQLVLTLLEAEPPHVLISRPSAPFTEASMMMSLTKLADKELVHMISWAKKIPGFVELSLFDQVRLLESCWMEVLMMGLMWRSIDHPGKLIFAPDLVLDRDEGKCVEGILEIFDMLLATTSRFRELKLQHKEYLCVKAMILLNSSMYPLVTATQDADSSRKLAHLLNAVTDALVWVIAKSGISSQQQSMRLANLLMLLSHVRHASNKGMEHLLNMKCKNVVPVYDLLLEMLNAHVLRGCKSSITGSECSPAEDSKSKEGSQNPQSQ
Sequence of chicken Estrogen Receptor (ESR1), ESR1 (gene 396099) (P06212 whole entry, looked up, the tested form may be a part): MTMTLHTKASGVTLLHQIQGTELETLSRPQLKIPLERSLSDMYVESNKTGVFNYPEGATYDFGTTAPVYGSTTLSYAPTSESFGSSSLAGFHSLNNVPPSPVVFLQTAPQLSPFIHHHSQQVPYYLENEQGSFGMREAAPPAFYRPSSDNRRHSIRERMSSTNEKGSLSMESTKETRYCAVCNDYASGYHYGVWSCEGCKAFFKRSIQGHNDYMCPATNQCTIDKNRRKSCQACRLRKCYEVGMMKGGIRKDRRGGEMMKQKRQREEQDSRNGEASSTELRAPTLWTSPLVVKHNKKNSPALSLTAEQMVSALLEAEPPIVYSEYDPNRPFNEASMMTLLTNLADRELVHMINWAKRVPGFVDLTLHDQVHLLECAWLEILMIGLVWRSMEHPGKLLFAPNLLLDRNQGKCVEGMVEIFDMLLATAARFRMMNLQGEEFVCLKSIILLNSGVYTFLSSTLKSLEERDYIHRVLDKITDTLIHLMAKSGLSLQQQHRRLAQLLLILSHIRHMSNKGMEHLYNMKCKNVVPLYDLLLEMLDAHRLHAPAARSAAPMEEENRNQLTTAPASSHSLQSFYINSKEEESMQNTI
Sequence of human Androgen Receptor (AR), AR (gene 367) (P10275 whole entry, looked up): as the sequence (P10275 whole entry, looked up) above

## CCCCCCCCn1sccc1=O
[1]
  AC50: 18.5 µM (active)
[2]
  AC50: 11.8 µM (active)
[3]
  AC50: 47.7 µM (active)

## c1ccc(NNc2ccccc2)cc1
[2]
  outcome: inactive

## C1=Cc2cccc3cccc1c23
[4]
  outcome: inactive
[2]
  outcome: inactive

## CC(C)(OOC(C)(C)c1ccccc1)c1ccccc1
[1]
  AC50: 17.2 µM (active)
[2]
  AC50: 77.1 µM (active)
AR (gene 367)
  outcome: inactive

## CNC(=O)Oc1cccc2c1OC(C)(C)C2
[1]
  outcome: inactive
[2]
  outcome: inactive
[3]
  AC50: 21.4 µM (active)

## Cc1cccc(N)c1N
[2]
  outcome: inactive
[3]
  AC50: 75.7 µM (active)

## CCCCCCCCCCCCCN1CC(C)OC(C)C1 (stereo not drawn)
[1]
  outcome: inactive
[3]
  outcome: inactive

## Cc1ccc(N)c(N)c1
[4]
  AC50: 50 µM (active)
[2]
  AC50: 6.06 µM (active)
[3]
  AC50: 26.9 µM (active)

## Nc1cc(Cl)cc(C(=O)O)c1Cl
[1]
  outcome: inactive
[2]
  outcome: inactive

## CCOc1cccc(C2(N3CCN(c4ccccc4)CC3)CCC(C)CC2)c1 (stereo not drawn)
[1]
  outcome: inactive
[2]
  outcome: inactive

## CC(C)(C)OOC(=O)c1ccccc1
[1]
  outcome: inactive
[2]
  outcome: inactive

## CN(C)C(=O)Nc1ccc(Cl)cc1
[1]
  outcome: inactive
[2]
  outcome: inactive
[3]
  outcome: inactive

## CCN(CC)N=O
[3]
  outcome: inactive

## COC(=O)c1ccccc1N
[2]
  outcome: inactive

## C=CCc1ccc2c(c1)OCO2
[1]
  outcome: inactive
[2]
  outcome: inactive

## C[N+](C)(C)CC1CO1 (stereo not drawn)
[1]
  outcome: inactive
[2]
  outcome: inactive
[3]
  AC50: 24 µM (active)

## O=[N+]([O-])C(Br)(CO)CO
[1]
  AC50: 29.5 µM (active)
[2]
  AC50: 32.7 µM (active)
AR (gene 367)
  outcome: inactive

## Clc1ccc(Cl)c(Cl)c1
[4]
  outcome: inactive
[3]
  outcome: inactive

## OCCCl
[2]
  outcome: inactive

## OCCOCCO
[4]
  outcome: inactive

## O=C1CCCO1
[1]
  outcome: inactive
[3]
  outcome: inactive

## O=C(O)C1C2CCC(O2)C1C(=O)O (stereo not drawn)
[4]
  AC50: 35.4 µM (active)
[2]
  AC50: 21.9 µM (active)

## C[C@]12C=CC3=C4CCC(=O)C=C4CC[C@H]3[C@@H]1CC[C@@H]2O
[5]
  outcome: inactive
[6]
  outcome: inactive
[7]
  outcome: inactive
[8]
  outcome: inactive
AR (gene 367)
  AC50: 0.000293 µM (active)
[9]
  AC50: 0.00447 µM (active)
[10]
  AC50: 0.00552 µM (active)
[11]
  outcome: inactive
[12]
  outcome: inactive
[13]
  outcome: inactive

## CS(=O)(=O)NC(=O)c1cc(Oc2ccc(C(F)(F)F)cc2Cl)ccc1[N+](=O)[O-]
[4]
  outcome: inactive
[2]
  outcome: inactive

## CCCCC(CC)COC(=O)c1ccc(C(=O)OCC(CC)CCCC)c(C(=O)OCC(CC)CCCC)c1 (stereo not drawn)
AR (gene 367)
  outcome: inactive

## ClC1=C(Cl)[C@]2(Cl)[C@H]3[C@H]([C@@H]4C=C[C@H]3C4)[C@@]1(Cl)C2(Cl)Cl
[1]
  AC50: 18.1 µM (active)
[2]
  AC50: 74.5 µM (active)

## CN(C)c1ccc(C(=O)c2ccc(N(C)C)cc2)cc1
[1]
  AC50: 9.27 µM (active)
[2]
  AC50: 1.51 µM (active)

## O=C(Nc1ccccc1)c1ccccc1I
[1]
  outcome: inactive
[2]
  outcome: inactive

## CC(O)CCO (stereo not drawn)
[1]
  outcome: inactive
[2]
  outcome: inactive

## Oc1ccc2ccc3cccc4ccc1c2c34
[1]
  AC50: 83.3 µM (active)
[2]
  AC50: 79.6 µM (active)
[3]
  outcome: inactive

## CO[C@@H]1[C@H](OC(=O)NC(=O)CCl)CC[C@]2(CO2)[C@H]1[C@@]1(C)O[C@@H]1CC=C(C)C
[1]
  AC50: 0.00152 µM (active)
[3]
  AC50: 0.0978 µM (active)

## O=P(OCCCl)(OCCCl)OCCCl
[2]
  outcome: inactive
[3]
  outcome: inactive

## c1ccc2c(c1)-c1cccc3cccc-2c13
[2]
  outcome: inactive

## Nc1ccc(Cl)cc1N
[4]
  AC50: 50 µM (active)
[2]
  outcome: inactive
AR (gene 367)
  outcome: inactive

## ClCCOCCCl
[1]
  outcome: inactive
[2]
  outcome: inactive

## CC(C)(C)C(O)(CCc1ccc(Cl)cc1)Cn1cncn1 (stereo not drawn)
[1]
  AC50: 87 µM (active)
[2]
  AC50: 69.2 µM (active)
[3]
  AC50: 78.7 µM (active)
